# GLP-1R agonist – activates the human GLP-1 receptor; HEK293 GLP-1R CRE-luciferase, luminescence, 4-6 h; cells express a hypersensitive GLP-1R form; Potency, µM (series often up to 45.6 µM), for inactives: at the highest dose activation, usual class: activators; 380,000 tested, 0.007% active; further: % of control where 0% means no effect
# Target sequence (P43220 whole entry, looked up): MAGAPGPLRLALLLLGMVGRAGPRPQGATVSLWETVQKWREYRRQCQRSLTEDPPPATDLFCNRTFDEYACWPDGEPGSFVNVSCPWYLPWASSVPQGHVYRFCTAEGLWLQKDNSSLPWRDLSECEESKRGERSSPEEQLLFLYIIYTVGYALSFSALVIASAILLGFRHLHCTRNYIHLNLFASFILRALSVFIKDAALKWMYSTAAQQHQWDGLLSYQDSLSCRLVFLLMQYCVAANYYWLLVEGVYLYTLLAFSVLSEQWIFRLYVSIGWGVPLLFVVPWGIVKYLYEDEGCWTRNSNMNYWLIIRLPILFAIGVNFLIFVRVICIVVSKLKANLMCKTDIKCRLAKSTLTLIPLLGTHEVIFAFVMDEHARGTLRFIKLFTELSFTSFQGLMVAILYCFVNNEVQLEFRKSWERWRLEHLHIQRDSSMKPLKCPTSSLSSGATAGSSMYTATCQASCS
# Mito fusion yeast – blocks mitochondrial division or promotes mitochondrial fusion | S. cerevisiae fusion-defective mutant growth rescue, CellTiterGlo 48 h | 320,000 tested, 0.23% active | Potency, µM (top dose mostly 46.1 µM), inactives show at the highest dose growth rescue (activation), most hits filed as activators | AID 485298; further: % of control where 0% means no effect; nearly all actives have a fitted effect of over 45% in size
#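 Read-out: ATP-based luminescence (CellTiterGlo, 10 min ambient) reporting growth of fusion-defective ts yeast after 48 hours at 37C on glycerol/ethanol YPEG medium in the presence of compound.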
# GLP-1R inv ag – GLP-1 receptor (human) inverse agonism; AID 624417; 410,000 tested, 1.6% active; P43220; HEK293 GLP-1R CRE-luciferase, luminescence, 24 h; GLP-1R form is constitutively active; Potency, µM (highest dose often 38.3 µM), inactives show top-dose activity change, negative = inhibition, actives largely listed as inhibitors; further: on the % scale 0 is the no-effect control and ±100 the full control effect; nearly all actives have a fitted effect of over 55% in size
#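 qHTS in 1536-well format: reporter HEK293 cells expressing constitutive GLP-1R activity in DMEM + 10% Nu serum, 24 hr with compounds at 37 deg C, luminescence read after 12 min with detection reagent.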
# BRCA1 expr up – BRCA1 expression activation; 380,000 tested, 1.1% active; MCF7-BRCA1-FFLuc reporter, luminescence, 48 h; response scale: scaled: vehicle 0%, 10 µM genistein 100%; Potency, µM (titrated, usually from 46.1 µM), for the others: at the highest dose activation, most hits filed as activators; further: nearly all actives have a fitted effect of over 80% in size
#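 Reporter cells (MCF7, BRCA1 promoter-firefly luciferase) received library compounds across a concentration series for 48 h. End-point luminescence was measured and concentration-effect curves derived after normalization.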
# GLP1R cytotox – cytotoxicity counter-screen for GLP-1 receptor inverse agonists; Potency, µM (titrated, usually from 38.3 µM), without a hit: at the top dose activity change, negative = inhibition, actives largely listed as inhibitors; HEK293 cAMP-luciferase reporter cells, luminescence, 24 h; 410,000 tested, 0.13% active; AID 624418;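 further: loss of luciferase light is scored as toxicity; on the % scale 0 is the no-effect control and ±100 the full control effect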
#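 Seeding density was 200 cells/uL; after overnight-length (12 h) culture, 23 nL compounds went on for 24 h at 37 °C. Readout used a luciferase detection reagent, luminescence taken after 12 min at room temperature.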
# An asterisk follows results filed as active; ? = inconclusive; / = no result given. Hits are enriched below; roughly 2.8% of the tested compounds scored in any of these assays. The call rests on the fitted dose curve; in most records, active means well fitted curve in the direction sought with a large enough effect; inconclusive means small, poorly fitted or top-dose-only effect, or another doubt; inactive means no such curve, though single readings can be large; an effect the other way counts as inactive or inconclusive. Potency means the concentration at half of the fitted maximal effect.
SMILES,GLP-1R agonist,Mito fusion yeast,GLP-1R inv ag,BRCA1 expr up,GLP1R cytotox
COc1ccc(C(CC(=O)Nc2nccs2)n2cccc2)cc1 (centres undefined),-14%,5%,?,6.3µM*,14%
CCN1CCCC(Sc2nc3c([nH]2)c(=S)n(C)c(=O)n3C)C1 (centres undefined),0%,-28%,4.5µM*,-40%,?
C=CCn1c(SCc2ccc(C(=O)Nc3nccs3)cc2)nnc1-c1ccc(C)c(Cl)c1,-6%,10%,4.5µM*,-86%,?
O=[N+]([O-])c1cc(S(=O)(=O)Oc2ccccc2)ccc1Cl,-24%,/,?,-102%,?
COc1ccc(/C=C(/C(=O)NCc2ccccc2)c2ccccc2)cc1,1%,?,25µM*,-27%,-15%
c1ccn2c(SCc3cn4ccsc4n3)nnc2c1,-6%,-2%,0%,5µM*,1%
Cc1ccc(Nc2cc(C)nc(-c3ccccc3)n2)cc1,1%,-15%,?,3.2µM*,-31%
O[C@@H]1CN(CC2CCCCC2)[C@@H](c2ccccc2)C[C@H]1n1cc(-c2ccc(F)cc2)nn1,-1%,/,4µM*,-17%,?
COc1ccc2oc(=O)c(-c3nnc(-c4ccc(C)cc4)o3)cc2c1,/,/,0%,/,2%
O=C1NC[C@@H](c2ccccc2)OC(=O)[C@H](Cc2ccc(F)cc2)C/C=C\C[C@@H]1CC(=O)N(CCO)Cc1ccccc1,-4%,/,?,-54%,?
Cc1ccc(N=Cc2ccccc2O)cc1Cl,0%,/,-27%,-9%,11%
CCOc1ccc(C2c3[nH]c4ccccc4c3CCN2C(=O)CCC2CCCC2)cc1 (centres undefined),/,/,1.3µM*,/,1%
CCOC(=O)N1CCN(c2ccccc2OC)CC1,-1%,-2%,19%,2%,-8%
CN(Cc1ccccc1N1CCCC1)C(=O)c1cc2ccccc2o1,14%,/,10µM*,-44%,6%
Cc1ccc(N2Cc3ccccc3C2=S)cc1,10%,1%,?,4µM*,-4%
COc1ccc(CNC(=O)C2(c3ccc(Cl)cc3)CC2)cc1,32%,-3%,10µM*,-11%,5%
CC(=O)c1cccc(NC(=S)NCc2ccco2)c1,-5%,-1%,-17%,-6%,-30%
CC1CCCC(C)N1CCCNC(=O)C1CCCN(c2ncnc3c2nc2n3CCCCC2)C1 (centres undefined),7%,-2%,-2%,-12%,8%
O=C(CCCOc1ccc(Cl)cc1Cl)Nc1ccccc1C(=O)O,-1%,3%,?,6.3µM*,-4%
CCc1ccc(N(CC)C(=O)Cn2nc(Cc3cccnc3)c3ccccc3c2=O)cc1,/,/,-20%,/,1%
Cc1ccc(C)c(N2CCN(C(=O)COc3cc(=O)n(C)c4ccccc34)CC2)c1,2%,9%,3%,-33%,0%
O=C(Nc1ccc(N2CCN(C(=O)c3ccc(Cl)cc3)CC2)cc1)c1cccnc1,5%,5%,?,-16%,-8%
O=C(c1ccc(=O)[nH]c1)N1CCN(S(=O)(=O)c2cc(C(F)(F)F)ccc2Cl)CC1,1%,-9%,-31%,-10%,10%
Cc1cc(Br)cc(C)c1NC(=O)c1sc2ncn(Cc3cccc(F)c3)c(=O)c2c1C,/,/,?,/,-7%
COc1cc(/C=N\NC(C)=O)ccc1OC/C=C/c1ccccc1,2%,3%,?,4%,-32%
SMILES,GLP-1R agonist,Mito fusion yeast,GLP-1R inv ag,BRCA1 expr up,GLP1R cytotox
CCS(=O)(=O)C1=NN2C(=N)/C(=C\c3ccc(OC(=O)c4ccco4)cc3)C(=O)N=C2S1,-2%,2%,13%,5%,0%
S=C(NCc1ccco1)Nc1ccc(Cl)c(Cl)c1,0%,-7%,10µM*,2%,-11%
COc1ccc(Cc2nc3ccc(C(=O)N4CCCC4)cc3o2)cc1,10%,2%,72%,6.3µM*,12%
c1ccc(Nc2nc(-c3ccccn3)cs2)cc1,11%,-5%,5.6µM*,?,3.2µM*
COc1ccc(-c2nnc(N(C)C(=O)c3ccno3)s2)cc1,-9%,-1%,1%,5µM*,-13%
O=C1NC(=O)/C(=C/c2ccc3nccnc3c2)S1,/,9.2µM*,/,/,/
O=S(=O)(c1ccc(OC(F)(F)F)cc1)N1CCN(c2nc(-c3ccccc3)nc3ccccc23)CC1,/,/,/,0%,/
O=C(CNc1cccc(S(=O)(=O)N2CCCCCC2)c1)Nc1cccc([N+](=O)[O-])c1,2%,2%,7.1µM*,-54%,?
CC1(C)CC(=O)C(C(O)c2cccc([N+](=O)[O-])c2)C(C)(C)N1 (centres undefined),0%,2%,7%,1%,-15%
c1ccc(-c2cn(CC3CCCCC3)nn2)cc1,8%,-1%,-11%,5.6µM*,0%
Cc1ccc(Cl)c(Cn2cnc3c(cnn3C(C)(C)C)c2=O)c1F,23%,?,/,0%,/
COC(=O)C1=C(C)N(Cc2ccc(C)cc2)C(=O)/C1=C\c1cc(OC)c(OC)c(OC)c1,2%,-1%,4.5µM*,-42%,-20%
CCSc1ccc(-c2ccc(C)cc2)nn1,1%,5%,-5%,2.5µM*,1%
O=C(NCc1ccccc1)C(c1cccc2ccccc12)n1c(=O)c(-c2cc3ccccc3[nH]2)nc2ccccc21 (centres undefined),/,/,?,/,390%
COc1ccc(-c2nc(SCC(=O)NC3CCCC3)c(-c3ccc(F)cc3)[nH]2)cc1,/,/,?,/,-14%
COCCn1nnnc1C(c1cc2cc(C)cc(C)c2[nH]c1=O)N1CCN(c2ccccc2F)CC1 (centres undefined),1%,-4%,2%,0%,2%
COc1ccc(-c2ccccc2[C@H]2[C@@H]3C=CC[C@@H](C)[C@@H]3C(=O)N2Cc2ccccc2)cc1,1%,/,8.9µM*,-18%,-8%
Cc1ccccc1OCC(O)CNCCOc1ccc(C(N)=O)cc1 (centres undefined),1%,/,/,/,/
O=c1c(Cl)c(Cl)cnn1-c1ccccc1,-6%,-3%,?,-90%,-16%
COC(=O)/C=C/C(=O)Nc1cccc(C(F)(F)F)c1,8%,-1%,7.9µM*,-59%,?
O=C(CN1C(=O)NC2(CCCCC2)C1=O)N1CCc2ccccc2C1,-1%,-32%,3%,17%,-15%
Cc1cc(C)nc(-n2nc(C)c(Br)c2Nc2ccc(Br)cc2)n1,1%,2%,?,-41%,5.6µM*
CCC1CCCCN1C(=O)CSc1nnc(-c2cccs2)o1 (centres undefined),-1%,-5%,?,8.9µM*,1%
O=[N+]([O-])c1ccc(COc2ccccc2/C=N/O)cc1,12%,7%,8%,10µM*,-5%
CCOc1ccc(CNC(=O)CCCn2c(=O)c3cccn3c3cccnc32)cc1,/,/,5%,/,1%
COC(=O)c1ccccc1NC(=O)c1sc(Cl)nc1C,20%,0%,25%,-33%,-5%
